# Measurements as given in PubChem BioAssay (EPA / NIEHS).
# Where “and” joins values, the source holds several entries; their conditions need not be identical. Equal entries are not always repeated. Some structures have more than one record in an assay (separate samples or runs), and their calls can disagree. Calls of active or inactive are those of the source. Rule for the calls: active = hit-call score of the fitted dose curve at least 0.9, where 1 is the maximum; inactive = score below 0.9.
# Biological target: Aryl hydrocarbon receptor (Homo sapiens) (UniProt P35869)
# Test: ATG_Ahr_CIS: Attagene CIS-FACTORIAL HepG2 Assay for human Aryl Hydrocarbon Receptor (Ahr) (AID 2282930)
# Details: HepG2 AhR cis-factorial reporter transcription; actives raise or lower the signal
# Protocol: ATG_CIS is a cell-based, multiplexed-readout assay that uses HepG2, a human liver cell line, with measurements taken at 24 hours after chemical dosing in a 24-well plate.ATG_Ahr_CIS is one of 52 assay component(s) measured or calculated from the ATG_CIS assay. It is designed to make measurements of mRNA induction, a form of inducible reporter, as detected with fluorescence intensity signals by Reverse transcription polymerase chain reaction (RT-PCR) and Capillary electrophoresis technology.Data from the assay component ATG_Ahr_CIS was analyzed into 1 assay endpoint. This assay endpoint, ATG_Ahr_CIS, was analyzed with bidirectional fitting relative to DMSO as the negative control and baseline of activity. Using a type of inducible reporter, measures of mRNA for gain or loss-of-signal activity can be used to understand the reporter gene at the transcription factor-level as they relate to the gene AHR. Furthermore, this assay endpoint can be referred to as a primary readout, because this assay has produced multiple assay endpoints where this one serves a reporter gene function. To generalize the intended target to other relatable targets, this assay endpoint is annotated to the dna binding intended target family, where the subfamily is basic helix-loop-helix protein.
# Human liver HepG2 cells are transiently transfected with multiple reporter transcription units (MRTUs) in 6-well plates using FuGene 6 reagent (Roche; 3 ml FuGene/1 mg DNA). The MRTU constructs are regulated by a cis-regulating element (promoter). […] A major difference between the CIS and TRANS system is that in CIS activities of endogenous TFs are measured, whereas the TRANS assay evaluates changes in activities of exogenous, chimeric NR-Gal4 proteins. […] At the end of 24 hour incubation, total RNA was isolated using TriZol reagent (Invitrogen). The isolated RNA is then reverse-transcribed using oligo(dT) primer and Mo-MLV reverse transcriptase (Invitrogen) with DNAse I (Ambion) treatment for 30 min. The one-tenth of the produced cDNA was amplified by PCR using Taq DNA polymerase (Invitrogen) and two reporter sequence-specific primers. The PCR products were fluorescently labeled by primer extension with 6-arboxyfluorescein (6-FAM) 5'-labeled reporter sequence-specific primer (2 min at 95 C, 20 s at 68 C and 10 min at 72 C) and these products were digested with 5U of HpaI (New England Biolabs) for 2h at 37 C. […] The raw capillary electrophoresis data was processed using Attagraph software (Attagene).
# Aryl hydrocarbon receptor (Homo sapiens), sequence (P35869 whole entry, looked up): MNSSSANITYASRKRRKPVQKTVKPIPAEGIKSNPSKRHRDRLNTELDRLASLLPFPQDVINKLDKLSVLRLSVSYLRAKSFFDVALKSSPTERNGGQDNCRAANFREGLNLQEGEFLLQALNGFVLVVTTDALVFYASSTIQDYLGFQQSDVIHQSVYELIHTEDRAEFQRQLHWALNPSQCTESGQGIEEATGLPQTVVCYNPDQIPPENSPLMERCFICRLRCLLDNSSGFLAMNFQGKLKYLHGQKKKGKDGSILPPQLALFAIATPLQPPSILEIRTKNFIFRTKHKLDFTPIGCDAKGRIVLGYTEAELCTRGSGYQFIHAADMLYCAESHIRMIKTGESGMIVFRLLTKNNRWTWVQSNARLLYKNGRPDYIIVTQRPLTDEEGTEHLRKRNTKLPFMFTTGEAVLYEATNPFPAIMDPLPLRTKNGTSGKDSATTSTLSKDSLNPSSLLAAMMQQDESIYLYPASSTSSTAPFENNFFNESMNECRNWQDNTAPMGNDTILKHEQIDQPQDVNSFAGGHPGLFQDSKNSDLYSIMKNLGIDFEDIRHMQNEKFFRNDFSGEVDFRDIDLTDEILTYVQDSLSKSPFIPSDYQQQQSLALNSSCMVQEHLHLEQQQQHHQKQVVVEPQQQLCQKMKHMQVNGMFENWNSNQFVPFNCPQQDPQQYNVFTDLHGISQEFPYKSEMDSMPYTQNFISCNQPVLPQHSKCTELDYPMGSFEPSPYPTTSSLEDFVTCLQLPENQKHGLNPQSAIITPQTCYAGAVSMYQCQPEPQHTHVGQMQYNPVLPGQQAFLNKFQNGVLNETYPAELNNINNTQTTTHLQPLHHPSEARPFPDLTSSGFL
Structure (SMILES),outcome,AC50
Nc1ccc(Oc2ccc(N)cc2)cc1,inactive,–
ClC1=C(Cl)[C@]2(Cl)[C@H]3[C@H]([C@@H]4C=C[C@H]3C4)[C@@]1(Cl)C2(Cl)Cl,inactive,–
CCCCCCCCn1sccc1=O,inactive,–
CN(C)[C@@H]1C(=O)C(C(N)=O)=C(O)[C@@]2(O)C(=O)C3=C(O)c4c(O)cccc4[C@@](C)(O)[C@H]3C[C@@H]12,inactive,–
CS(=O)(=O)NC(=O)c1cc(Oc2ccc(C(F)(F)F)cc2Cl)ccc1[N+](=O)[O-],inactive,–
Cc1ccc(N=C=O)cc1N=C=O,inactive,–
O=C(N[C@H](c1ccccc1)[C@@H]1CN2CCC1CC2)c1c(Cl)ccc(C(F)(F)F)c1Cl,inactive,–
OCCCl,inactive,–
Nc1ccc(N=Nc2ccccc2)cc1,–,25.4 µM (active)
O=[N+]([O-])C(Br)(CO)CO,inactive,–
CNC(=O)Oc1cccc2c1OC(C)(C)C2,–,65.6 µM (active)
OCCOCCO,inactive,–
CCCCCCCCOC(=O)c1ccc(C(=O)OCCCCCCCC)c(C(=O)OCCCCCCCC)c1,inactive,–
CC(C)COC(=O)c1ccccc1C(=O)OCC(C)C,inactive,–
Clc1ccccc1Cl,inactive,–
C1=Cc2cccc3cccc1c23,inactive,–
ClC1=C(Cl)C2(Cl)C3C(Cl)C=CC3C1(Cl)C2(Cl)Cl (stereo not given),inactive,–
C[C@]12C=CC3=C4CCC(=O)C=C4CC[C@H]3[C@@H]1CC[C@@H]2O,inactive,19.8 µM (active) and 35.7 µM (active)
CCOc1cccc(C2(N3CCN(c4ccccc4)CC3)CCC(C)CC2)c1 (stereo not given),inactive,–
c1ccc(N=Nc2ccccc2)cc1,–,125 µM (active)

Structure (SMILES),outcome,AC50
CC(C)N(Cc1ccccc1)C(=O)C(C)(C)C,inactive,–
Cc1cccc(N)c1N,–,1.09 µM (active)
O=C(Nc1ccccc1)c1ccccc1I,inactive,–
C[N+](C)(C)CC1CO1 (stereo not given),inactive,–
CCC[CH2][Sn]([Cl])([CH2]CCC)[CH2]CCC,inactive,–
Nc1ccc(Cc2ccc(N)cc2)cc1,inactive,–
Nc1cc(Cl)cc(C(=O)O)c1Cl,–,58 µM (active)
CC(C)(O)c1cnn2c(-c3ccc(F)c(-c4c(F)cccc4C#N)c3)cnc2n1,inactive,–
COC(=O)c1ccccc1N,–,43.8 µM (active)
COc1cc(C=O)cc2c1[C@H](COC(N)=O)[C@]1(OC(C)=O)ON2C[C@H]2[C@@H]1N2C(C)=O,–,0.314 µM (active)
CCCSC(=O)N(CCC)CCC,inactive,–
[As]#[In],–,65 µM (active)
Clc1ccc(Cl)c(Cl)c1,–,77.8 µM (active)
CCCCCCCCCCCCCN1CC(C)OC(C)C1 (stereo not given),inactive,–
CCC12COCN1COC2,inactive,–
ClCCOCCCl,inactive,–
Brc1ccc(Oc2ccccc2)cc1,inactive,–
N#CC(Br)(Br)C(N)=O,–,55.2 µM (active)
[Cl-].[Cl-].[Hg+2],inactive,–
